In PubChem BioAssay AID2320 (National Center for Advancing Translational Sciences (NCATS), 2010):
Results filed as inconclusive are left out. The source made the active and inactive calls. Calls come from the whole dose curve.

Assay: A qHTS for Small Molecule Inhibitors of Shiga Toxin (Confirmatory); note: nearly all actives have a fitted effect of over 75% in size
Conditions: Cell-based Shiga toxin protection reporter assay; series mostly up to 38.3 µM
Potency is the fitted concentration of half-maximal effect.

SMILES	Potency
COc1cc2c(c(OC)c1OC)-c1c(cc(OC)c(OC)c1OC)C[C@](C)(O)[C@@H](C)C2	inactive
Cc1cc(NC(=O)/C=C/c2ccc(Br)cc2)no1	8.95 µM (active)
COC(=O)c1c(NC(=O)c2ccn(C)n2)sc2c1CCC2	2.83 µM (active)
Cc1cc(C)nc(Sc2ccc3nnnn3n2)n1	28.3 µM (active)
Cc1cccc(C(=O)Nc2nnc(SCC(=O)NC3CC3)s2)c1	4.49 µM (active)
CCOC(=O)N1CCN(C(=O)CCC(=O)c2ccc(OCC)cc2)CC1	inactive
Cc1cccc(Cn2cc(SCC(=O)Nc3nccs3)c3ccccc32)c1	8.95 µM (active)
CC1=C(C)C(OCCBr)N(c2cc(O)c(Cl)cc2F)C1=O (stereo unspecified)	inactive
Cc1ccc(NC(=O)c2cc(S(=O)(=O)N3CCCCC3)ccc2N2CCOCC2)cc1F	0.04 µM (active)
Cc1ccc(-c2csc(NC(=O)c3ccc(C)o3)n2)cc1	0.0318 µM (active)
CNC(=O)c1cccn(Cc2ccc(C(F)(F)F)cc2)c1=O	0.1 µM (active)
COC(=O)c1ccc(NC(=O)Cc2ccc(F)cc2)cc1	5.65 µM (active)
COc1ccc(C(=O)Nc2ccccc2C(=O)NCc2ccco2)cc1	5.65 µM (active)
CCCC[C@@H]1C[C@H]1[C@@H](NC(=O)c1ccco1)c1ccc(Cl)cc1	8.95 µM (active)
Cc1nnc(N2C(=O)C(=O)/C(=C(/O)c3ccc4c(c3)OCCO4)C2c2ccc([N+](=O)[O-])cc2)s1 (stereo unspecified)	inactive
O=C(c1cc2c(s1)-c1ccccc1OC2)N1CCN(c2ccccc2)CC1	inactive
